Only a selection was taken, and hits are over-represented in it overall.
Pf Dd2 inh: inhibitors of Plasmodium falciparum Dd2 growth; actives 4.3% (n = 120,000); P. falciparum Dd2 growth, SYBR Green, 72 h; Potency, µM (titrated, usually from 28.9 µM), for inactives: at the highest dose activity, negative = inhibition, usual class: inhibitors; active means well fitted inhibition curve with a large enough effect;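 further: plate controls were DMSO vehicle for no effect and reference drug for full effect; nearly all actives have a fitted effect of over 65% in size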
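Infected erythrocytes (Dd2, 0.3% parasitemia, 2.5% hematocrit final) are added to compound in RPMI-1640/Albumax II medium, grown 72 h at 37C in low oxygen, then lysed with saponin/Triton-X containing SYBR Green and read by fluorescence.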
Starred values were filed as active, the others as inactive; i = inactive; [ ] = dose if it differs, or a comment. Potency means the concentration at half of the fitted maximal effect.

SMILES	Pf Dd2 inh
O=C(c1cc(-c2ccccc2F)n[nH]1)N1CCC2(CCCN(Cc3ccccc3F)C2)C1 (stereo not drawn)	8.9µM*
O=C(Nc1cc(F)cc(F)c1)c1cnc(-c2ccc(F)cc2)nc1-c1ccncc1	10µM*
COc1ccccc1N1CCN(C(CNC(=O)C(=O)NCc2cccnc2)c2cccnc2)CC1 (stereo not drawn)	-4%
COc1ccc(-n2c(SCC(=O)NC3CCCCC3)nc3c([nH]c4ccccc43)c2=O)cc1	10µM*
O=C(c1cc2ccc3cccnc3c2[nH]1)N1CCCCC1	7%
FC(F)(F)CN1C2CCC1CN(c1nncc3ccccc13)C2	-21%
COc1ccc(S(=O)(=O)N2CCC3(CC2)CC(N(C)Cc2ccccc2)CCO3)cc1 (stereo not drawn)	11µM*
COc1ccc(NC(=O)c2c(NC(=O)COc3ccc(Cl)cc3)sc3c2CCCCC3)cc1	3.2µM*
COC[C@@H]1CN(C(=O)c2occc2C)C[C@H]1c1nc(C)no1	-4%
Cc1ccccc1NC(=O)C(=O)NCC1(c2ccccc2)CCCC1	-23%
C[C@@H]1CN(C(=O)CCCc2cccs2)C[C@@]1(O)C1CCC1	-11%
CCCNC(=O)C1COC2(CCN(C(=O)c3ccc(F)cc3)CC2)N1C(=O)c1ccc(F)cc1 (stereo not drawn)	-23%
CC(=O)N1CC2(CCCN2C(=O)CCC(=O)O)Cc2ccccc21 (stereo not drawn)	18%
CN(C(=O)C1=NO[C@@H]2CN(CCc3ccccc3)C[C@H]12)c1ccccc1	-11%[44.1 µM]
O=C(c1cnccn1)N1CCC(Oc2ccc3ncccc3c2)(C(=O)O)CC1	-9%
CCCn1cc(-c2ccncc2)cc1C(=O)N1CCN(c2ccccc2OC)CC1	4µM*
CN1CCN(Cc2c(O)ccc3cc(-c4ccc(Cl)cc4)c(=O)oc23)CC1	5µM*
O=C(NCCn1ccn2nc(-c3ccc(F)cc3)cc2c1=O)c1ccc(F)c(Cl)c1	i
COc1cccc(NC(=O)C(=O)NCCc2sc(-c3cccc(C)c3)nc2C)c1	-17%
CCN1C(=O)CCN(C(=O)NCc2ccccc2)CC12CCOCC2	2%
COCCOC1CCOC2(CCN(C(=O)c3ccncc3)CC2)C1 (stereo not drawn)	67%
CCN1CCCC1CNC(=O)CC[C@H]1NC(=O)c2ccccc2NC1=O (stereo partly drawn)	-6%
O=C(NCC1Cn2cccc2C(=O)N1Cc1ccccc1)NC1CCCC1 (stereo not drawn)	-14%
COc1ccc(CNC(=O)N2CCC(N3CC4CC(C3)[C@H]3CCCC(=O)N3C4)CC2)cc1 (stereo partly drawn)	-20%
COC1CN(c2cccc(F)c2)C12CCN(C(=O)CCC1CCCC1)CC2 (stereo not drawn)	-16%
SMILES	Pf Dd2 inh
CCc1ccc(CN2CCCC(CO)(Cc3ccc(F)cc3F)C2)cc1 (stereo not drawn)	-2%
CN(C(=O)C1CCN(c2ncnc3c2nc2n3CCCCC2)CC1)c1ccccc1F	-20%
CCCCN(CC)CCCNC(=O)Cn1ncc2c3ccccc3n(Cc3ccccc3F)c2c1=O	4µM*
COc1ccc(-c2nc(C3CC3)nc3c2CCN(C(=O)c2ccc4c(c2)OCO4)CC3)cc1	11µM*
O=C(NCc1cccnc1Oc1ccccc1)c1ccccn1	1%
COc1ccc(-n2cccn2)c(CN2CC[C@H](CO)[C@H](O)C2)c1	i
CN(C)CCN(C)[C@@H]1[C@H](O)[C@H](CO)O[C@@H]1CNC(=O)c1cccs1	i
COc1cccc(-c2nc(SCc3ccc(C)cc3)n3[nH]c(=O)cc3n2)c1	i
O=C(CN1CC2CC(C1)[C@H]1CCCC(=O)N1C2)NCCc1ccc(Cl)cc1 (stereo partly drawn)	-8%
Fc1cccc(-n2cc(CN3CCCC4(CCOC4)C3)cn2)c1 (stereo not drawn)	-14%
Clc1ccccc1CSc1nc(NCCc2ccccc2)c2ccccc2n1	11µM*
Cc1cc(C)c(NC(=O)Cn2cccc2-c2nc(-c3ccc4c(c3)OCO4)no2)c(C)c1	11%
COc1cc(C(=O)N2CCCC(c3nnc(Cn4ccnc4)n3C)C2)ccc1C (stereo not drawn)	-17%
COc1ccc2c(c1)CCN=C2C[C@H]1CN(C(=O)CC(C)(C)C)CC[C@H]1CC(=O)O	-3%[44.1 µM]
COCCNC(=O)C1c2ccccc2C(=O)N(CC(C)C)C12CCCCC2 (stereo not drawn)	-13%
CNC(=O)CCn1ncc2cc(OC3CCc4cccc(-c5ccc(F)cc5)c43)ccc21 (stereo not drawn)	14µM*
Cc1nn2c(c1-c1ccccc1Oc1ccccc1)N(CC1CC1)CCC2	i
CC(C)CCO[C@H]1COCCN(C2CCN(C)CC2)C1	-20%[44.1 µM]
Cc1cc(=O)[nH]c(NCCNc2nccc(-c3cccnc3)n2)n1	0%
CN1[C@@H](CCC(=O)N2CCN(c3ccccn3)CC2)CNC(=O)[C@@H]2[C@H]1CCN2Cc1ccc(O)cc1	-8%
COc1ccc(CCNC(=O)c2ccc(-n3c(C)cc4c3CCC(C)C4)cc2)cc1OC (stereo not drawn)	161%[5.79 µM]
COc1cccc(NC(=O)NC[C@H]2O[C@H](Cc3cc(-c4ccc(F)cc4)on3)CC[C@@H]2O)c1	-25%
Cn1nccc1C(=O)N1CCC2(CC1)OCCN(Cc1ccccc1F)C2=O	-8%[44.1 µM]
Cn1c(=O)c2c(nc(N3CCOCC3)n2Cc2ccc(Br)cc2)n(C)c1=O	20%
CCOC(=O)c1ccccc1NC(=O)c1sc2ncn(CC)c(=O)c2c1C	19%
SMILES	Pf Dd2 inh
CN1C(=O)c2ccccc2Sc2ccc(NC(=O)COc3ccccc3)cc21	i
O=C(c1ccccc1Cl)N1CCCCC1CCN1CCOCC1 (stereo not drawn)	-23%
O=C1NC2(Cc3ccccc31)CN(C(=O)c1cccc3c1OC(F)(F)O3)C2	-1%
CCOCc1nc(C2CCCN2S(=O)(=O)c2cccs2)no1 (stereo not drawn)	0%
O=C(NCc1cccc(F)c1)c1ccc2c(c1)CC(=O)N2Cc1ccccc1	i
O=C(Nc1ccc(Cl)cc1Cl)c1cc(S(=O)(=O)N2CCCCCC2)ccc1F	i
O=S(=O)(c1cccs1)N1CC(c2noc(C3CCCN3CC3CC3)n2)C1 (stereo not drawn)	2.8µM*
Cc1ccsc1-c1nc(-c2nnn3c2COC(c2ccccc2Cl)C3)no1 (stereo not drawn)	i
C=C[C@H]1CN2CC[C@H]1C[C@@H]2CNC(=O)Nc1ccc(Oc2ccccc2)cc1	-20%[44.1 µM]
COc1ccc(-c2cc(N3CCCN(C(=O)c4ccco4)CC3)n[nH]2)cc1	i
CCN1c2cc(C(=O)Nc3ccc(C)c(F)c3)ccc2C(=O)N2CCCCC21 (stereo not drawn)	i
COc1ccc(CC(=O)NC2CCCc3c2[nH]c2ccccc32)cc1OC (stereo not drawn)	-14%
Cc1cnc(CCNC(=O)C2CCOCC2)n1C(C)C	8%
Cc1ccc(-n2ncc3c(N4CCN(c5ccccc5)CC4)ncnc32)cc1C	61%
Cc1ccccc1C(=O)NCc1nnc2c(-c3nc(C(C)C)no3)cccn12	i
COc1ccccc1OCCNC(=O)c1ccc2c(c1)N(S(C)(=O)=O)CC2	i
